The whole screen tested about 39,000 compounds, of which about 3,300 (8.5%) were called active. Shown is part of a subset that was picked to be rich in actives.

From the antibiotic and cytotoxicity screens of Wong et al. (2023) come the findings set out here.

This experiment relates to HepG2. The experiment is described as follows: cytotoxicity call (relative viability < 0.9). Conditions: 10 µM.
As to `COc1ccc(NC(=O)N(C)C[C@H]2Oc3c(NS(=O)(=O)c4c(C)noc4C)cccc3C(=O)N([C@@H](C)CO)C[C@H]2C)cc1`, the cytotoxicity call is “inactive”. Regarding `COc1ccc(NC(=O)Nc2ccc3c(c2)C(=O)N([C@@H](C)CO)C[C@H](C)[C@H](CN(C)S(=O)(=O)c2cccs2)OCCCC[C@H](C)O3)cc1`, the cytotoxicity call was “inactive”. As to `Cc1noc(C)c1NC(=O)Nc1ccc2c(c1)C(=O)N([C@H](C)CO)C[C@@H](C)[C@H](CN(C)Cc1ccc(Cl)c(Cl)c1)OCCCC[C@@H](C)O2`, the cytotoxicity call was “inactive”. In the case of `C[C@H]1CN([C@@H](C)CO)C(=O)c2cccc(NC(=O)Nc3cccc4ccccc34)c2O[C@@H]1CN(C)C(=O)Nc1ccc(C(F)(F)F)cc1`, the cytotoxicity call is “active”. For `CC(C)CC#Cc1cnc2c(c1)C(=O)N([C@@H](C)CO)C[C@@H](C)[C@H](CN(C)S(=O)(=O)c1cccs1)O2`, the cytotoxicity call is “inactive”. In the case of `C[C@@H]1CN([C@@H](C)CO)C(=O)c2cccc(NS(C)(=O)=O)c2O[C@H]1CN(C)Cc1ccc2c(c1)OCO2`, the cytotoxicity call was “inactive”. Under `Cc1ccc(S(=O)(=O)Nc2ccc3c(c2)CC(=O)N([C@H](C)CO)C[C@@H](C)[C@@H](CN(C)S(=O)(=O)c2c(C)noc2C)O3)cc1` stands “inactive”; under `C[C@@H]1CCCCO[C@@H](CN(C)S(=O)(=O)c2cccs2)[C@H](C)CN([C@H](C)CO)C(=O)c2cc(NS(=O)(=O)c3ccc(Cl)cc3)ccc2O1`, “active”. On to `O=C(C[C@H]1C[C@@H]2c3cc(NC(=O)NC4CCCC4)ccc3O[C@@H]2[C@@H](CO)O1)NCc1ccc(-c2ccccc2)cc1`, for which the cytotoxicity call is “active”. Under `Cc1ccc(S(=O)(=O)Nc2ccc3c(c2)C(=O)N([C@H](C)CO)C[C@H](C)[C@H](CN(C)Cc2ccc4c(c2)OCO4)OCCCC[C@H](C)O3)cc1` stands “active”; under `C[C@@H]1CCCCO[C@H](CN(C)C(=O)Nc2ccc(C(F)(F)F)cc2)[C@@H](C)CN([C@@H](C)CO)C(=O)c2cc(NC(=O)Cc3ccccc3)ccc2O1`, “inactive”; under `CS(=O)(=O)Nc1ccc2c(c1)[C@H]1C[C@@H](CC(=O)NCc3ccc(-c4ccccc4)cc3)O[C@@H](CO)[C@H]1O2`, “inactive”. Turning to `CCOC(=O)CCCCCC(=O)Nc1ccc2c(c1)C(=O)N([C@H](C)CO)C[C@@H](C)[C@@H](CN(C)S(=O)(=O)c1ccc(Cl)cc1)OCCCC[C@H](C)O2`, the cytotoxicity call is “inactive”. As for `C[C@H](CO)N1C[C@H](C)[C@H](CN(C)C(=O)Nc2cc(F)ccc2F)Oc2cc(/C=C/c3ccccc3)ccc2S1(=O)=O`, the cytotoxicity call was “inactive”. Under `CC(C)CC#Cc1ccc2c(c1)O[C@@H](CN(C)C(=O)NC1CCCC1)[C@H](C)CN([C@@H](C)CO)S2(=O)=O` stands “inactive”.

For `NNC(=O)CCCCC(=O)NO`, the cytotoxicity call is “active”. As for `C[C@@H]1CN([C@@H](C)CO)S(=O)(=O)c2ccc(C#Cc3ccncc3)cc2O[C@H]1CN(C)S(=O)(=O)c1ccccc1`, the cytotoxicity call was “active”.

For `CC(C)(C)S(=O)N1Cc2cc(C(=O)NCc3ccc4c(c3)OCO4)nc(-c3cccc(-c4cccc(F)c4)c3)c2[C@@H]1CCO` (some centres undefined), the cytotoxicity call was “active”.

Take `O=C(NCCN1CCOCC1)c1ccc(Cl)c(S(=O)(=O)N2CCOCC2)c1`: the cytotoxicity call is “inactive”. In the case of `COc1ccc(S(=O)(=O)Nc2ccc3c(c2)C(=O)N([C@H](C)CO)C[C@H](C)[C@@H](CN(C)S(=O)(=O)c2ccccc2)O3)cc1` it was “inactive”; in that of `N=c1cc(N2CCCCC2)nc(N)n1OS(=O)(=O)O`, “inactive”; in that of `COCC(=O)N(C)C[C@@H]1Oc2cc(C#C[C@H](C)O)ccc2S(=O)(=O)N([C@@H](C)CO)C[C@@H]1C`, “inactive”. In the case of `CN1C(=O)c2cc(NC(=O)c3ccc(C(F)(F)F)cc3)ccc2OC[C@@H]2O[C@H](CC(=O)NC3Cc4ccccc4C3)CC[C@@H]21` it was “inactive”; in that of `COc1ccc(NC(=O)N(C)C[C@@H]2Oc3c(NC(=O)c4cc(C)nn4C)cccc3C(=O)N([C@@H](C)CO)C[C@H]2C)cc1`, “inactive”.

In the case of `COc1ccc(N2C(=O)C[C@@H](c3ccc(Br)cc3)[C@H]2C(=O)Nc2cccc3cccnc23)cc1`, the cytotoxicity call is “inactive”. Consider `C[C@@H]1CN([C@@H](C)CO)C(=O)c2cc(NS(C)(=O)=O)ccc2O[C@H]1CN(C)C(=O)Nc1ccc(C(F)(F)F)cc1`, for which the cytotoxicity call was “inactive”. For `C[C@@H]1CN([C@@H](C)CO)C(=O)Cc2cc(NC(=O)Nc3ccccc3)ccc2O[C@@H]1CN(C)C(=O)Nc1ccc(C(F)(F)F)cc1`, the cytotoxicity call was “inactive”. In the case of `O=C1N[C@@H]2[C@@H](O)[C@@H](O)[C@H](O)[C@@H](CO)N2C1=O` it was “inactive”; in that of `Cc1cccc(C)c1OC[C@@H](C)N`, “inactive”; in that of `C[C@H]1CCCCO[C@@H](CN(C)C(=O)CCC(F)(F)F)[C@@H](C)CN([C@@H](C)CO)C(=O)c2cc(NS(=O)(=O)c3ccc(F)cc3)ccc2O1`, “inactive”. In the case of `C[C@@H]1CN([C@H](C)CO)C(=O)c2cc(NC(=O)C3CC3)ccc2O[C@H]1CN(C)Cc1ccc(-c2ccccc2)cc1` it was “inactive”. Under `Cc1ccccc1S(=O)(=O)N(C)C[C@@H]1Oc2ccc(NC(=O)Nc3cc(Cl)cc(Cl)c3)cc2CC(=O)N([C@@H](C)CO)C[C@@H]1C` stands “inactive”.

For the compound `CNC[C@@H]1Oc2cc(C#CCN(C)C)ccc2S(=O)(=O)N([C@H](C)CO)C[C@@H]1C`, the cytotoxicity call is “inactive”. In the case of `COCC(=O)N1CC(=O)N2[C@H](C1)[C@@H](c1ccc(C#Cc3cccnc3)cc1)[C@@H]2CO` it was “inactive”; in that of `COc1c(OCCCN2CCOCC2)ccc2c1N=C(NC(=O)c1cnc(N)nc1)N1CCN=C21`, “inactive”.

For the compound `C[C@@H]1CCCCO[C@H](CN(C)C(=O)C2CCCCC2)[C@@H](C)CN([C@H](C)CO)C(=O)c2cc(NC(=O)c3ccccc3)ccc2O1`, the cytotoxicity call is “inactive”.

Consider `CO[C@H](CN(C)S(=O)(=O)c1cn(C)cn1)[C@H](C)CN(C(=O)Nc1ccc(C(F)(F)F)cc1)[C@H](C)CO`, for which the cytotoxicity call is “inactive”. Under `O=C(CCCCCNC(=O)OCCCCO[C@@H]1C[C@H](c2ccc(Br)cc2)C=C(C(=O)N2CCN(Cc3ccccc3)CC2)O1)NO` stands “inactive”. Turning to `CO[C@@H]1CN(C)C(=O)c2cc(NC(=O)NC(C)C)ccc2OC[C@@H](C)N(Cc2ccc(-c3ccccn3)cc2)C[C@@H]1C`, the cytotoxicity call was “inactive”. Under `C[C@@H]1CN([C@@H](C)CO)C(=O)c2cccc(NC(=O)Nc3ccc(C(F)(F)F)cc3)c2O[C@H]1CN(C)Cc1ccc2c(c1)OCO2` stands “inactive”; under `C[C@@H]1CN([C@H](C)CO)C(=O)c2ccccc2-c2ccccc2CO[C@@H]1CN(C)C(=O)Nc1ccccc1C(F)(F)F`, “inactive”. On to `Cc1noc(C)c1S(=O)(=O)N(C)C[C@H]1OCCCC[C@@H](C)Oc2ccc(NC(=O)Nc3ccc(F)cc3)cc2C(=O)N([C@H](C)CO)C[C@@H]1C`, for which the cytotoxicity call is “inactive”. Regarding `CCc1nc2ccc(C(=O)N3CCN(C(=O)c4ccco4)CC3)cn2c1N(C)C(=O)COc1ccccc1`, the cytotoxicity call was “inactive”. In the case of `Nc1nc(=O)c2c([nH]1)NCC(CNc1ccc(C(=O)NC(CCC(=O)O)C(=O)O)cc1)=N2` (centres undefined) it was “inactive”; in that of `COc1cccc(-c2ccc3n(c2=O)C[C@H]2[C@H](CO)[C@@H](C(=O)NCC4CC4)[C@@H]3N2S(C)(=O)=O)c1`, “inactive”. Under `C[C@@H]1CN([C@H](C)CO)C(=O)c2cc(NS(=O)(=O)c3ccc(Cl)cc3)ccc2O[C@@H](C)CCCCO[C@@H]1CN(C)CC1CCCCC1` stands “active”; under `C[C@H]1CN([C@@H](C)CO)C(=O)c2cc(Br)cnc2O[C@@H]1CN(C)S(=O)(=O)c1ccccc1`, “inactive”. Take `C[N+](C)(C)CC(O)CC(=O)[O-]` (centres undefined): the cytotoxicity call was “active”.

On to `Cc1noc(C)c1S(=O)(=O)Nc1ccc2c(c1)C(=O)N([C@@H](C)CO)C[C@@H](C)[C@@H](CN(C)Cc1ccccc1)OCCCC[C@H](C)O2`, for which the cytotoxicity call was “inactive”.

Turning to `O=C(O)c1csc2c1CCCCC2`, the cytotoxicity call was “inactive”.

As for `C[C@@H]1CC=CC[C@H](c2ccc3c(c2)OCO3)NC(=O)[C@@H](Cc2ccccc2)N(C)C(=O)c2ccccc2O1`, the cytotoxicity call is “active”. Turning to `Cc1cc(O)cc2c1O[C@](C)(CCC[C@H](C)CCC[C@H](C)CCCC(C)C)CC2`, the cytotoxicity call is “inactive”. Regarding `CN(C)C(=O)c1ccc(-c2cccc(-c3nc(C(=O)NCc4ccccc4)cc4c3[C@@H](CCO)N([S@@](=O)C(C)(C)C)C4)c2)cc1`, the cytotoxicity call is “inactive”. Under `CC(C)NC(=O)N(C)C[C@H]1Oc2c(NS(=O)(=O)c3ccccc3)cccc2C(=O)N([C@H](C)CO)C[C@@H]1C` stands “inactive”; under `COc1ccc(NC(=O)Nc2ccc3c(c2)C(=O)N([C@@H](C)CO)C[C@H](C)[C@H](CN(C)S(C)(=O)=O)O3)cc1`, “active”; under `COc1cccc(C#Cc2ccc([C@@H]3[C@H]4CN(S(=O)(=O)c5ccccc5C)CC(=O)N4[C@H]3CO)cc2)c1`, “inactive”.

Regarding `O=C(C[C@H]1C=C[C@@H](NC(=O)c2ccc(F)cc2)[C@@H](CO)O1)NCc1ccncn1`, the cytotoxicity call was “inactive”. In the case of `O=C(Nc1ccccc1C(=O)O)c1nnc[nH]1` it was “inactive”; in that of `C[C@H](CO)N1C[C@H](C)[C@H](CN(C)Cc2ccc(Cl)c(Cl)c2)Oc2ccc(NC(=O)Cc3ccccc3)cc2CC1=O`, “inactive”. Take `C[C@@H]1CN([C@H](C)CO)C(=O)c2cc(NC(=O)c3ccccc3)ccc2O[C@@H](C)CCCCO[C@H]1CN(C)Cc1ccccc1`: the cytotoxicity call is “active”. In the case of `Cc1noc(C)c1NC(=O)Nc1ccc2c(c1)C(=O)N([C@@H](C)CO)C[C@H](C)[C@@H](CN(C)S(C)(=O)=O)O2` it was “inactive”; in that of `C[C@@H]1CCCCO[C@@H](CN(C)C(=O)Nc2ccc(C(F)(F)F)cc2)[C@H](C)CN([C@@H](C)CO)C(=O)c2cc(NS(=O)(=O)c3ccc(Cl)cc3)ccc2O1`, “inactive”.

Take `C[C@H](CO)N1C[C@H](C)[C@@H](CN(C)CC2CCCCC2)Oc2ccc(NS(=O)(=O)c3cn(C)cn3)cc2C1=O`: the cytotoxicity call was “inactive”. On to `C[C@@H]1CCCCO[C@@H](CN(C)Cc2ccc(C(=O)O)cc2)[C@@H](C)CN([C@H](C)CO)C(=O)c2cc(NC(=O)Nc3cccc4ccccc34)ccc2O1`, for which the cytotoxicity call was “inactive”.
